In the library only some 3.9% were active in any assay of this set; here they are far more common.
TGFb SMAD3 inh: qHTS for Inhibitors of TGF-b; HepG2 CAGA-GFP TGF-b/SMAD3 reporter, GFP fluorescence, 18 h; TGF-beta stimulated, 500 pg/mL final; AID 588855, 2011; Potency, µM (doses to about 46.1 µM), without a hit: at the top dose activity, negative = inhibition, hits mostly inhibitors; 410,000 compounds, 1.2% hits; further: on the % scale 0 is the no-effect control and ±100 the full control effect; nearly all actives have a fitted effect of over 65% in size
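HEPG2 CAGA-GFP reporter cells (1000/well, DMEM with 1% FBS) received compounds, then recombinant TGF-beta at 500 pg/mL final for 18 hours at 37 degrees C. Per-cell GFP summed per well was normalised to unstimulated and stimulated DMSO controls before curve fitting.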
ATXN2 expr inh: Primary qHTS for Inhibitors of ATXN expression; HEK-293 ATXN2-luciferase reporter, luminescence, 24 h; Potency, µM (series often up to 57 µM), inactives show at the highest dose activity change, negative = inhibition, usual class: inhibitors; 360,000 compounds, 0.72% hits; further: on the % scale 0 is the no-effect control and ±100 the full control effect; nearly all actives have a fitted effect of over 55% in size
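ATXN2-luciferase reporter cells (luciferase flanked by upstream and downstream ATXN2 gene portions) were treated 24 h at 37 °C with compounds at up to 57 uM. SteadyGlo luminescence gave expression; GF-AFC fluorescence gave viability.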
HepG2 tox: qHTS for Inhibitors of TGF-b: Cytotox Counterscreen. HepG2 CAGA-GFP viability, ATP luminescence, 18 h. Potency, µM (series often up to 46.1 µM), for inactives: at the top dose activity change, negative = cytotoxicity, actives largely listed as cytotoxic. 410,000 compounds, 0.76% hits. AID 588856, 2011
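CellTiter-Glo luminescence gave cytotoxicity after 18 hours at 37 degrees C. The cells were HepG2 CAGA-GFP in 1% FBS DMEM, stimulated with 500 pg/mL TGF-beta after compound addition. %Activity was normalised to no-cell wells (complete cell-killing) and DMSO (no toxicity), and curves were fitted and classified.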
HT1080-NT tox: qHTS for induction of synthetic lethality in tumor cells producing 2HG: qHTS for the HT-1080-NT fibrosarcoma cell line; HT-1080-NT fibrosarcoma viability, CellTiter-Glo ATP luminescence, 48 h; Potency, µM (titrated, usually from 46.1 µM), inactives show at the top dose activity, negative = less viability, usual class: cytotoxic; 360,000 compounds, 1.6% hits; AID 686970, 2013;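 further: NT is the 2HG producing partner of a matched IDH1 knockdown line; 0% = DMSO-treated cells and -100% = media-only wells without cells; nearly all actives have a fitted effect of over 55% in size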
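Toxicity toward the 2HG-producing NT line was scored as %Activity, normalised to DMSO and no-cell wells, from CellTiter-Glo luminescence after 48 hours' treatment.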
HT1080 IDH1KD tx: qHTS for induction of synthetic lethality in tumor cells producing 2HG: qHTS for the HT-1080-IDH1KD cell line | HT-1080 IDH1 knockdown viability, ATP luminescence, 48 h | Potency, µM (top dose mostly 46.1 µM), without a hit: at the top dose activity, negative = toxicity, usual class: cytotoxic | 360,000 compounds, 2% hits | AID 686971, 2013;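 further: 0% = DMSO wells and -100% = cell-free medium wells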
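Viability of IDH1-knockdown HT-1080 fibrosarcoma cells was assessed by CellTiter-Glo after 48 h at 37 °C with titrated compound; concentration-effect curves were classified by fit quality and response size.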
ATXN viability: Viability Counterscreen for Primary qHTS for Inhibitors of ATXN expression; S2 cells (HEK-293 line with an ATXN2-luciferase reporter) viability, CellTiter-Fluor protease fluorescence, 24 h; Potency, µM (titrated, usually from 56.7 µM), most hits filed as cytotoxic; 400,000 compounds, 0.49% hits; AID 651635, 2014; further: nearly all actives have a fitted effect of over 40% in size
The depositor's hits bear a star; i = inactive; ? = inconclusive; nt = no result shown; ! = repeats disagree; [ ] = another dose, or the depositor's remark. The call rests on the fitted dose curve; in most records, active means well fitted curve in the direction sought with a large enough effect; inconclusive means small, poorly fitted or top-dose-only effect, or another doubt; inactive means no such curve, though single readings can be large; an effect the other way counts as inactive or inconclusive. Potency means the concentration at half of the fitted maximal effect.

SMILES	TGFb SMAD3 inh	ATXN2 expr inh	HepG2 tox	HT1080-NT tox	HT1080 IDH1KD tx	ATXN viability
CCOC(=O)C1(Cc2cccc(OC)c2)CCN(Cc2ccccc2)CC1	-5%	-29%	-5%	-19%	-17%	i
O=C1CCCc2c(O)cccc21	nt	57%	nt	nt	nt	i
CCCCCCC1CC(CSC(=N)N)OC1=O (configuration not stated)	15%	0%	-14%	-4%	9%[9.24 µM]	?
CCOC(=O)COc1ccc(S(=O)(=O)Nc2ccc(C)cc2)cc1	-38%	3%	-39%	?	?	i
CCOC(=O)C1CCC(CN(Cc2c(Cl)cccc2Cl)S(=O)(=O)c2ccc(F)cc2)CC1 (configuration not stated)	?	nt	-29%	nt	nt	nt
O=C(N/N=C/c1ccc([N+](=O)[O-])o1)c1cc2ccccc2o1	6.3µM*	nt	-127%	?	1%	nt
O=C(Nc1cccc(C(F)(F)F)c1)Oc1ccc(Cl)c2cccnc12	7.1µM*	?	14µM*	16µM*	15µM*	i
C=CCSc1nnc(-c2sc(-c3ccccc3)nc2C)n1C	16%	nt	2%	14%	4%	nt
COc1cc(/C=N/NC(=O)c2ccc(NC(=O)C3CCCCC3)cc2)ccc1O	-19%	?	-23%	?	12µM*	i
COc1cc(C(=O)Nc2ccc3c(c2)CCN3C(C)=O)cc(OC)c1OC	-17%	nt	27%	?	2.6µM*	i
ClCC1=Nc2ccccc2Cc2ccccc21	5%	-34%	5%	-11%	7%	i
COc1cccc(CNC(=O)c2c(OC)cc(=O)n3c2CCN(C(=O)c2csc(C)n2)CC3)c1	nt	nt	nt	nt	nt	i
COc1ccc(-c2ccc3[nH]c4c(c3c2)CCN2C(=O)[C@@H]([C@H](C)O)[C@@H](N(C)C(=O)Nc3ccc(F)cc3)C[C@@H]42)cc1	?	?	-64%	?	?	?
C/C(=N\Nc1nc(N2CCCCC2)nc(N2CCOCC2)n1)c1ccccc1O	-24%	?	-50%	?	18µM*	i
N#C/C(=N/Nc1ccc(OC(F)(F)F)cc1)C(N)=S	?	nt	-162%	23µM*	16µM*	nt
Cc1ccc(C(NC(=O)C2CCN(Cc3ccc(Oc4ccccc4)cc3)CC2)c2ccccn2)cc1 (configuration not stated)	?	?	11µM*	15µM*	21µM*	?
O=C1c2ccc3c4c(ccc(c24)C(=O)N1c1cccc(O)c1)C(=O)N(c1cccc(O)c1)C3=O	4µM*	nt	4.5µM*	?	?	?
COc1ccc(C(=O)C[n+]2cn(C(F)F)c3ccccc32)c(F)c1	?	-21%	-31%	21µM*	?	i
CCCOc1ccc(C(=O)NNC(=S)NC(=O)c2ccco2)cc1	-3%	?	-7%	?	23µM*	i
O=C(c1ccc(COc2ccc3ccccc3c2)o1)N1N=C(C(F)F)CC1(O)C(F)F (configuration not stated)	11µM*	-26%	-108%	?	?	i
CCCCN(C)CCNC(=S)Nc1ccc2nc(N3CCN(CC)CC3)cc(C)c2c1	-26%	?	-35%	18µM*	29µM*	?
NC(Cc1ccc(F)cc1)c1csc(Nc2cc(NCc3ccco3)ncn2)n1 (configuration not stated)	?	18µM*	-48%	18µM*	16µM*	?
Cc1ccccc1OCc1nnc(SCc2cc(=O)c3cccc(F)c3[nH]2)n1C	-27%	-30%	-27%	nt	nt	?
CCc1ccc(NC(=O)N2CCOc3ccc(Cl)cc32)cc1	-10%	nt	-60%	nt	nt	nt

High-throughput results (PubChem)
